Only a selection was taken, and hits are over-represented in it overall.
ST2 IL33 inh: blocks human ST2 binding to IL-33; AID 1259354; 78,000 tested, 2.3% active; AlphaLISA ST2-Fc/biotin-IL-33 interaction, 1 h; Q01638; inhibition, % for hits at 17 µM; in the data active = inhibition above about 30%
Target sequence (Q01638 whole entry, looked up): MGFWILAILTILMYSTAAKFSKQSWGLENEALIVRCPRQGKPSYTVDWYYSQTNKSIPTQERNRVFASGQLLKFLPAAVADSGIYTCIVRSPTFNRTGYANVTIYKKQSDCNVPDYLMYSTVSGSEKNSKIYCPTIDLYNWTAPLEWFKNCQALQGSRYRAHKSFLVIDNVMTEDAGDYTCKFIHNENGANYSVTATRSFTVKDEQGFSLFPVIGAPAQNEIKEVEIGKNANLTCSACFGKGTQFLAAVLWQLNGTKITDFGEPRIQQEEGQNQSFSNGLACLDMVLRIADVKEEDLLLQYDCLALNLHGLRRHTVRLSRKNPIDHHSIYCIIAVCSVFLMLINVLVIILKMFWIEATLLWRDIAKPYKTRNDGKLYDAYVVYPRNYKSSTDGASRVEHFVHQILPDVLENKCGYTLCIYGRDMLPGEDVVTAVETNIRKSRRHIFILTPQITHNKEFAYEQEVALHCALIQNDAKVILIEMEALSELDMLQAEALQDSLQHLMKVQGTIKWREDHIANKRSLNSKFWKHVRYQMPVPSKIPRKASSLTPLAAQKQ
An asterisk follows results filed as active; i = inactive; ! = not confirmed by another sample.

SMILES	ST2 IL33 inh
CCc1nc(CN(C)CCC(=O)NC2CCCCCC2)no1	i
Cc1cc2c(cc1[N+](=O)[O-])C(=O)c1cc3ccccc3nc1-2	36.0%*
COc1ccc(Oc2coc3cc(OCc4ccc(F)cc4)ccc3c2=O)cc1	i
COc1ccccc1NC(=O)c1ccc(OCc2ccccc2)cc1	i
N#C/C(=C\c1ccc(F)cc1)c1nc(C2CC2)cs1	52.0%*
Cc1ccsc1[C@@H]1CCN(Cc2cnc(-c3ccccn3)nc2)C[C@H]1O	i
O[C@H]1[C@H](NCc2ccc(-c3ccccc3)cc2)[C@H]2CO[C@H](O2)[C@@H]1Oc1ccccc1	i
Cc1c(NC(=O)CCc2nc(-c3ccccc3F)no2)cccc1[N+](=O)[O-]	i
COC(=O)[C@@H]1C[C@@H](NC(=O)CCn2nnc3ccccc32)CN1C	i
CC(C)(Oc1ccc(Cl)cc1)C(=O)NCCSc1c[nH]c2ccccc12	i
COc1ccc2cc3cc(C(=O)NC(C)C)oc3nc2c1	i
O=C1Nc2ccccc2C(O)(C(=O)NC2CCCCCCC2)N1c1ccccc1 (configuration not stated)	i
Nc1nonc1-c1noc(COc2ccc(Br)cc2)n1	i
COc1ccc(N2C(=N)S/C(=C\c3ccccc3[N+](=O)[O-])C2=O)cc1	36.0%*
CCc1c(C)nn(CCNC(=O)C2CC3(CCNCC3)CN2)c1C (configuration not stated)	i
COc1ccc(OCc2nc(C#N)c(N3CCC(C(N)=O)CC3)o2)cc1	i
COc1ccc(S(=O)(=O)N=C2C=C(Nc3ccc(C)cc3)C(=O)c3ccccc32)cc1	92.0%*
CCOC(=O)c1c(C)oc2cc(Br)c(OC(C)=O)cc12	i
CC(=O)Nc1ccc(NC(=O)c2ccc([N+](=O)[O-])c(C)c2)cc1	i
O=C1NC(=O)N(c2cccc(F)c2)C(=O)/C1=C/c1cccn1-c1ccccc1	i
CCCCNc1nc2c(c(=O)n(Cc3cccc(Br)c3)c(=O)n2C)n1C	32.0%*
Nc1ccc(-c2ccc(F)cc2Cl)cn1	35.0%*
Cc1ccccc1C1=N/C(=C\c2ccco2)C(=O)O1	44.0%*
C=CCSc1nnc2c(n1)OC(c1ccccn1)N(C(C)=O)c1ccccc1-2 (configuration not stated)	i
Cc1cccc(Cn2c(=O)n(-c3ccccc3)c(=O)c3sccc32)c1	i
SMILES	ST2 IL33 inh
O=C1NC[C@@H](CCC(=O)N2CCOCC2)N2C[C@@H](NC(=S)NCc3ccco3)C[C@@H]12	i
CC(C)COc1ccc2c(c1)c1c3n2CCNC3CCC1 (configuration not stated)	i
Nc1c(C(=O)Nc2cccc(C(F)(F)F)c2)sc2nc3c(cc12)CCCCC3	42.0%*
N#Cc1c(N=CN2CCCCC2)sc2c1CCCCC2	35.0%*
O=C(CC1CCCCC1)Nc1ccc2c(c1)OCO2	i
Cc1cc(C)cc(S(=O)(=O)N2CCC3(CCNCC3)C2)c1	i
COc1ccc(/C=c2\sc3nnc(-c4ccccc4Cl)n3c2=O)cc1	i
Cc1cccc(NC(c2cccc(C)n2)c2ccc3ccc(C)nc3c2O)n1 (configuration not stated)	i
COc1ccc(C2CC(C(F)(F)F)n3nc(C(=O)N4C(C)CCCC4C)c(Cl)c3N2)cc1 (configuration not stated)	i
CC(C)Oc1ccc(C(=O)Nc2cccc(-c3nc4ncccc4o3)c2)cc1	i
O=[N+]([O-])c1ccc(N2CCN(Cc3ccc(Br)o3)CC2)cc1	38.0%*
CC(NC(=O)c1ccccc1C(=O)NC(C)c1ccccc1)c1ccccc1 (configuration not stated)	i
Cc1ccc(NC(=O)CN2N=NC3C(=O)N(c4ccc(F)cc4F)C(=O)C32)cc1 (configuration not stated)	i
O=C(c1ccc(F)cc1)N1CCN=C1SCc1ccc(Cl)cc1	i
Cc1ccc(-c2cnc3ccccc3n2)cc1[N+](=O)[O-]	i
CC(=O)Nc1ccc(S(=O)(=O)N[C@H]2C[C@@H](c3nc(-c4ccc5c(c4)OCO5)no3)N(C)C2)cc1	i
NS(=O)(=O)c1ccc(Nc2nc(-c3ccccn3)cs2)cc1	i
Cc1cc(NS(=O)(=O)c2ccccc2)c(C(C)C)c(Br)c1O	i
Cc1cccc(S(=O)(=O)N2CCSC2c2ccc(Br)cc2)c1 (configuration not stated)	i
O=c1c2c3c(sc2ncn1Cc1ccccc1Cn1cccn1)CNCC3	i
O=c1oc2ccc(Br)cc2cc1-c1nnc(-c2ccccc2Br)o1	i
CCCCNc1nc2c(c(=O)n(C)c(=O)n2C)n1Cc1cccc(Cl)c1	i
CCOc1ccc(N=c2scc(-c3ccc(F)cc3)n2CCCO)cc1	40.0%*
CCN1CCc2c(sc(NC(=O)c3ccc(Cl)cc3)c2C(=O)OC)C1	89.0%*
O=C(O)c1cc(-c2ccc(Br)cc2)nc2ccc(Cl)cc12	i
SMILES	ST2 IL33 inh
COc1ccccc1N=c1sc(C2=c3ccccc3=NC2=O)c(O)n1-c1ccccc1OC	36.0%*
CCOc1ccc(N2CC(NC(=O)Cc3ccc(F)cc3)CC2=O)cc1 (configuration not stated)	i
CC1=C(C(=O)Nc2nc3ccccc3s2)C(c2cccc([N+](=O)[O-])c2)C2=C(CCCC2=O)N1 (configuration not stated)	i
C=CCn1c(-c2c(-c3ccccc3)ncn2CCO)nc2ccccc21	i
O=C(O)CSc1nnnn1-c1ccccc1	i
CSc1nnnn1-c1ccccc1	i
Cc1ccc(CNS(=O)(=O)c2ccc(Br)s2)cc1	i
Cc1ccc(C(=O)N2CCN(C(=O)c3ccccc3)C2c2ccc(N(C)C)cc2)cc1 (configuration not stated)	i
COC(=O)c1ccccc1N1C(=O)C2C(C1=O)C1(C)c3ccccc3C2(C)c2ccccc21 (configuration not stated)	i
CCOc1ccc(S(=O)(=O)NC2CCCCCC2)c2cccnc12	i
COc1cccc(-n2cc(CN(C)Cc3cc(C)c(C)o3)cn2)c1	i
CCn1c2ccccc2c2cc(CN3CCCN(C)CC3)ccc21	i
COc1ccccc1-n1c(SCc2ccccc2)nc2c(c1=O)SCC2	i
O=[N+]([O-])c1ccc(N2CCCC2)cc1N1CCOCC1	i
Cc1nc2ccccc2c(C(=O)O)c1C(=O)O	i
COc1ccc(-n2c(N)c(C#N)c3nc4ccccc4nc32)c(OC)c1	32.0%*
CN(c1ncnc2c1cnn2-c1ccccc1)C1CCCCC1	i
Cc1ccc2nc(-c3cccc(N=Cc4cccc([N+](=O)[O-])c4O)c3)oc2c1	i
COc1ccc(N2C(=O)C3C4CCC(C4)C3C2=O)c(OC)c1 (configuration not stated)	i
Cc1ccc(-c2nc3ncccc3o2)cc1NC(=O)COc1ccc(Br)cc1	i
Fc1ccc(Nc2nc(-c3ccc(Cl)cc3)cs2)cc1	i
O=C(NCCc1ccc(Cl)cc1)c1coc2nc3ccccc3nc12	i
Cc1ccc(S(=O)(=O)N2CN3CN(C2)CN(S(=O)(=O)c2ccc(C)cc2)C3)cc1	46.0%*
O=C(NCCc1ncc[nH]1)C1CC(=O)N(C2CCCC2)C1 (configuration not stated)	i
NC1=C(N2CCCCC2)C(=O)c2ccccc2C1=O	71.0%*
CCOC(=O)C(CC)Sc1nc(C)nc2c1c(=O)n(C)c(=O)n2C (configuration not stated)	i
COc1ccc(N(C(F)F)S(=O)(=O)c2ccc(C)cc2)cc1	i
Cc1[nH]cnc1-c1nccn1CCc1ccccc1Cl	i
CC1(C)[C@H]2CC=C(CCNC3CCN(c4ccc(C(=O)N5CCOCC5)cc4)CC3)[C@@H]1C2	i

Screening data from PubChem.
